Test [1] is described as follows: wild-type E. coli growth inhibition versus h38 humanized strain – h38 mutant RFP, wild-type GFP, cherry-pick, dose response (AID 977622). The conditions noted are these: activity change: E. coli mixed culture, total growth OD600 at 50 uM, at 50 µM.
The subject of test [2] is E. coli h38 humanized mutant ribosome RFP fluorescence, mixed culture, 24 h. The test is described as above. The settings on record: h38 mutant RFP at 50 uM; at 50 µM.

Fewer than 10 of roughly 1,900 compounds were called active. Inconclusive results (about 39%) are left out.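 Rule for the calls: active = Green signal of the normal strain falls at least twice as much as red signal of the resistant mutant, with overall culture growth loss under a set limit; inconclusive = no clear call, values can overlap the other calls; inactive = the rest.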 Only a sample is shown.

As to `COCc1[nH]nc2c1C(c1ccc3c(c1)OCO3)N(c1ccc(OC)cc1)C2=O` (stereo not drawn), in test [1], the activity change amounted to 1.74% and the molecule was called inactive.

`O=C(c1cc(COc2ccc(F)cc2F)on1)N1CCCC(c2ccccc2)C1` (stereo not drawn): in test [1], the activity change was found to be 5.17% and the molecule was called inactive. Besides, the activity change in test [2] was -5.01%.

In the case of `CCOC(=O)Cc1csc(SCC(=O)Nc2cc(C)ccc2OC)n1`, in test [1], the activity change was -33.1% and the molecule was classed as inactive. In addition, the activity change in test [2] stood at 38.6%.

In the case of `CC(=O)Nc1cccc(OCc2ccc([N+](=O)[O-])cc2)c1`, in test [1], the activity change was -10.5% and the molecule was called inactive. The activity change in test [2] was -23.9%.

Turning to `CC(CCc1ccccc1)NC(=O)CNC(=O)COc1ccccc1` (stereo not drawn), in test [1], the activity change was -14.6% and the molecule was classed as inactive. Moreover, in test [2], the activity change was 9.58%.

For `O=S(=O)(NOCc1ccc(Cl)cc1)c1ccc(Cl)cc1`, in test [1], the activity change is -42.8% and the molecule was called inactive. In test [2], the activity change was -52%.

`O=C(c1cccc2ccccc12)C1CCCN(C(=O)CCc2cnccn2)C1` (stereo not drawn): in test [1], the activity change is -12% and the molecule was classed as inactive. Also, the activity change in test [2] was -5.75%.

Take `C[C@@H]1CN([C@@H](C)CO)C(=O)c2cc(NC(=O)Nc3cccc4ccccc34)ccc2O[C@@H](C)CCCCO[C@H]1CN(C)C`: in test [1], the activity change is -2.41% and the outcome was inactive. For the same molecule, the activity change in test [2] is -18%.

As to `C[C@]12C(=O)N(c3ccc(F)cc3)C(=O)N1[C@@H]1c3ccccc3OC[C@@H]1[C@H]2c1ccccc1`, the activity change in test [1] is -20.2%; in test [2] it was -13.6%. Further, the molecule was called inactive in test [1].

For `O=C(O)c1cccc2c1-c1ccc([N+](=O)[O-])cc1C2=O`, in test [1], the activity change is -0.103% and the outcome was inactive. In addition, the activity change in test [2] is -6.27%.

In the case of `COc1ccc([C@H]2C[C@H](O)C[C@@H](CCn3cc(-c4ccccc4)nn3)O2)cc1`, the activity change was -21.6% in test [1] and 19.3% in test [2]. Also, the molecule was called inactive in test [1].

For `O=C(Nc1ccc(F)cc1)N1CCCCN2[C@@H](CO)[C@H](c3ccc(-c4ccncc4)cc3)[C@@H]2C1`, in test [1], the activity change was 12% and the outcome was inactive. In addition, in test [2], the activity change was -0.029%.

As for `Cc1ccccc1S(=O)(=O)N1C[C@H]2CON(C)[C@H]2C[C@H]1c1cccc(-c2ccc(C#N)cc2)c1`, in test [1], the activity change is -28.1% and the outcome was inactive. The activity change in test [2] is -10.7%.

In the case of `CC(=O)Nc1cccc(OCCCOc2cccc([N+](=O)[O-])c2)c1`, the activity change was -16.8% in test [1] and 44.4% in test [2]. Besides, the outcome in test [1] was inactive.

Take `Nc1[nH]c(C(=O)c2ccccc2)c(-c2ccc3c(c2)OCO3)c1C(=O)NCCc1c[nH]c2ccccc12`: in test [1], the activity change is -18.1% and the molecule was called inactive. For the same molecule, in test [2], the activity change is -20.2%.

For the molecule `Cc1ccc2nc(-c3ccc(Cl)cc3)c(Cc3ccccc3C(F)(F)F)n2c1`, the activity change in test [1] is -10.5%; in test [2], 37.7%. In addition, in test [1], the molecule was classed as inactive.

Turning to `CC(C)n1nnnc1C1c2ccccc2C(=O)N1CCOc1ccccc1` (stereo not drawn), the values for the activity change in test [1] and in test [2] were -14.1% and -9.39%, respectively. Also, in test [1], the molecule was classed as inactive.

As for `Cc1occc1-c1nnc(SCC(=O)Nc2nc(-c3ccccc3)cs2)o1`, in test [1], the activity change was -4.96% and the molecule was called inactive. For the same molecule, in test [2], the activity change worked out at 8.71%.

Consider `O=C(O)CC(CC(=O)Nc1ccc2ccccc2n1)c1ccccc1` (stereo not drawn), for which, in test [1], the activity change was -7.83% and the call was inactive. Besides, in test [2], the activity change is 7.39%.

For `CCOC(=O)c1cccc(OC(=O)CCNC(=O)c2ccc(Cl)cc2)c1`, the figures for the activity change in test [1] and in test [2] were -36.4% and -3.29%, respectively. In addition, in test [1], the molecule was classed as inactive.

For the molecule `C[C@H]1CN([C@@H](C)CO)C(=O)CCCn2nncc2CO[C@@H]1CN(C)Cc1ccccc1C(F)(F)F`, the activity change in test [1] was -28.1%; in test [2] it was -45.2%. Also, the call in test [1] was inactive.

As for `Cn1nc(C(=O)Nc2cccc(S(=O)(=O)N3CCCCC3)c2)c2ccccc2c1=O`, in test [1], the activity change was -5.66% and the molecule was classed as inactive. For the same molecule, the activity change in test [2] is -3.97%.

Take `O=S1(=O)N[C@H](Cc2ccccc2)COc2cc(N3CCSCC3)ccc21`: the activity change was -14.3% in test [1] and 12% in test [2]. Besides, in test [1], the outcome was inactive.

Regarding `CN(CCOc1ccccc1)S(=O)(=O)c1ccccc1C#N`, in test [1], the activity change is -20.9% and the call was inactive.

In the case of `CN(C)S(=O)(=O)c1cccc(C(=O)OCC(=O)c2ccc3c(c2)NC(=O)CO3)c1`, in test [1], the activity change is -6.04% and the result was inactive.

On to `O=C(COC(=O)C1CC2C=CC1C2)Nc1ccc([N+](=O)[O-])cc1` (stereo not drawn), for which, in test [1], the activity change was -15.1% and the call was inactive. The activity change in test [2] was -8.7%.

Turning to `C[C@@H]1CN([C@@H](C)CO)C(=O)CCCn2nncc2CO[C@H]1CN(C)C(=O)Nc1cccc(C(F)(F)F)c1`, in test [1], the activity change is -2.42% and the molecule was called inactive. The activity change in test [2] is -7.01%.

With `Fc1cccc(Cc2c(-c3ccco3)nc3c4ccccc4ccn23)c1`, in test [1], the activity change stood at 3.21% and the molecule was classed as inactive. Further, in test [2], the activity change is 15.9%.

On to `O=C(c1ccccc1)C1Oc2ccccc2C2CC(c3cccs3)=NN12` (stereo not drawn), for which the activity change in test [1] was -7.77%; in test [2], 46.5%. Moreover, the call in test [1] was inactive.

`C=CCSc1cc(C)nc2c(-c3ccccc3)c(C)nn12`: in test [1], the activity change is -4.42% and the molecule was called inactive. In addition, in test [2], the activity change is -3.25%.

On to `Cc1cc(C)c(OCC(=O)OCC(=O)N2CCc3ccccc3C2)c(C)c1`, for which the activity change is -18.4% in test [1] and -19.1% in test [2]. Moreover, the molecule was called inactive in test [1].

Regarding `Cc1noc(C)c1NC(=O)Nc1ccc2c(c1)C(=O)N([C@H](C)CO)C[C@H](C)[C@H](CN(C)C(=O)Nc1ccc3c(c1)OCO3)OCCCC[C@@H](C)O2`, in test [1], the activity change was -29.4% and the molecule was called inactive. Further, the activity change in test [2] was -22.3%.

Consider `COc1ccccc1NC(=O)CSc1nccn1Cc1ccc(F)cc1`, for which the figures for the activity change in test [1] and in test [2] were -34.2% and -43.9%, respectively. Moreover, in test [1], the result was inactive.

`COc1cc2ccccc2cc1C(=O)NCC(c1cccs1)N(C)C` (stereo not drawn): in test [1], the activity change was -20.3% and the molecule was classed as inactive. Further, the activity change in test [2] is 10.8%.

With `COc1cccc(NC(=O)N(C)C[C@H]2Oc3ncc(C#Cc4cccnc4)cc3C(=O)N([C@H](C)CO)C[C@H]2C)c1`, in test [1], the activity change was -8.41% and the result was inactive. The activity change in test [2] is -2.54%.

As for `O=C(O)CC(CC(=O)Nc1ccc(Oc2ccccc2)cc1)c1ccccc1` (stereo not drawn), the activity change is -38.6% in test [1] and -21.4% in test [2]. Besides, the molecule was classed as inactive in test [1].

On to `Cc1onc(-c2ccccc2Cl)c1C(=O)N1CCN(Cc2ccc3c(c2)OCO3)CC1`, for which, in test [1], the activity change was -18.8% and the molecule was called inactive. Moreover, the activity change in test [2] is -29.8%.
